# PMC7862700, “An all-to-all approach to the identification of sequence-specific readers for epigenetic DNA modifications on cytosine”
# How the values were obtained:
# Test in all cases: DAPPL (digital affinity profiling via proximity ligation, sequencing); 10 mM Tris-HCl pH 7.5, 50 mM NaCl, 1 mM DTT, 4% glycerol, room temperature, 30 min; GST-TFs on glutathione beads, 16-mer random dsDNA library, 0.1% formaldehyde crosslink after washing; high values mean tight binding
# FLI1 = target: T1, FLI1 (Homo sapiens, UniProt Q01543 1-452); conditions: protein: recombinant; tags: N-terminal GST; dsDNA, one strand shown
# T1 sequence: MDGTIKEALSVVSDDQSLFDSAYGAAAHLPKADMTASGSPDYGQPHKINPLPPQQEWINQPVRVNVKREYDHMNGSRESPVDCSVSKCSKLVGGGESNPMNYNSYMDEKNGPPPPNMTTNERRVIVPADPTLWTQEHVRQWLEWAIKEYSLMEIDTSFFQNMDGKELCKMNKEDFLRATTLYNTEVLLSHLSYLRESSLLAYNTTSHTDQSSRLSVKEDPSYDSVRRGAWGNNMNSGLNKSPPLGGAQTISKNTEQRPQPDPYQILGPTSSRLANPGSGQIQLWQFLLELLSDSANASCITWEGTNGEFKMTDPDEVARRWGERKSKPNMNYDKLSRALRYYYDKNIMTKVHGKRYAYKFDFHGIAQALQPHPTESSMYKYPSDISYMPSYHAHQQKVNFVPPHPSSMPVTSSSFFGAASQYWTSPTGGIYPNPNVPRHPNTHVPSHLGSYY
# In short: (§1)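 The binding signal reported is, for every hexamer, its read frequency for a factor over its read frequency for the tag-only sample. Reads came from pools of yeast-expressed, GST-fused human transcription factors on glutathione beads, barcoded with DNA and mixed with that sample, which were incubated with 200 nmole of a random double-stranded 16-mer DNA library in Tris/NaCl/DTT/glycerol buffer at room temperature for 30 min. After washing, the pools were crosslinked with 0.1% formaldehyde, proximity-ligated with BsaI/T4 ligase for 1 h at 37 °C, PCR-amplified and sequenced on an Illumina NextSeq500.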
# ELK1 = target: T2, ELK1 (Homo sapiens, UniProt P19419 1-428); conditions: protein: recombinant; tags: N-terminal GST; dsDNA, one strand shown
# T2 sequence: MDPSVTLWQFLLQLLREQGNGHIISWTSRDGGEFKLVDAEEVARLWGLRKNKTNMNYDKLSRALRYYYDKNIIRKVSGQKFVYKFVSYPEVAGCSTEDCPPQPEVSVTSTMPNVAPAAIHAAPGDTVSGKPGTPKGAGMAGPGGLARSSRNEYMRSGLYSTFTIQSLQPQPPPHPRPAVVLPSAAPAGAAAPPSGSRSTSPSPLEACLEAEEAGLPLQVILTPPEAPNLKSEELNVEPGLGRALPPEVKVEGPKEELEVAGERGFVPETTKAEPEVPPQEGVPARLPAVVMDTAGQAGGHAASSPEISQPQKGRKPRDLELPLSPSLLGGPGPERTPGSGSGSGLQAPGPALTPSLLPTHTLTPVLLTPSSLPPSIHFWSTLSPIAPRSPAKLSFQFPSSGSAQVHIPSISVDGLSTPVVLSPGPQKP
# In short: as §1
# GABPA = target: T3, GABPA (Homo sapiens, UniProt Q06546 1-454); conditions: protein: recombinant; tags: N-terminal GST; dsDNA, one strand shown
# T3 sequence: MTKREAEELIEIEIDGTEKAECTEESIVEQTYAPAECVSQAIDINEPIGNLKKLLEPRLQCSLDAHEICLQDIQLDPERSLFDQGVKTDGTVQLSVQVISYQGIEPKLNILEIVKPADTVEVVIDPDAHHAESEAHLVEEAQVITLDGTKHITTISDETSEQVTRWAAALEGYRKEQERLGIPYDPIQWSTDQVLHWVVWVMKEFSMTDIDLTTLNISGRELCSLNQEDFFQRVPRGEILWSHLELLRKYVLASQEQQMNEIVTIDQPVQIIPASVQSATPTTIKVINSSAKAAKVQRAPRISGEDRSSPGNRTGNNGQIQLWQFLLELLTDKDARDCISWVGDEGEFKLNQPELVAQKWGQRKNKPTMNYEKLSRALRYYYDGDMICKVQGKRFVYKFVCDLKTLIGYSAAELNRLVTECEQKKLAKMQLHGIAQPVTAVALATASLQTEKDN
# In short: as §1
# ERG = target: T4, ERG (Homo sapiens, UniProt P11308 1-479); conditions: protein: recombinant; tags: N-terminal GST; dsDNA, one strand shown
# T4 sequence: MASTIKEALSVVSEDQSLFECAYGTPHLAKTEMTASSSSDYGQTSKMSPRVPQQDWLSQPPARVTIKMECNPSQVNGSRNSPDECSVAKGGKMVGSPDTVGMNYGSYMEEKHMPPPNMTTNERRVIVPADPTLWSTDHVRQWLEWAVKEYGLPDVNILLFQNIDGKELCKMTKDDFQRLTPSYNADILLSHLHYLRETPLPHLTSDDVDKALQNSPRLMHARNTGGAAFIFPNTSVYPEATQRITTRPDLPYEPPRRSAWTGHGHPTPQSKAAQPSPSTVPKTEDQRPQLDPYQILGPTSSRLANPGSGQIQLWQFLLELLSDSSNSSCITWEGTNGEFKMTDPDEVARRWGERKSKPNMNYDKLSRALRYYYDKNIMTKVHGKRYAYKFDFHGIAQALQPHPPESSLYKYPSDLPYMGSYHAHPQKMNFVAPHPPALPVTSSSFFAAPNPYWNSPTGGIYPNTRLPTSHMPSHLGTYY
# In short: as §1
# ELF1 = ELF1 (Homo sapiens, UniProt P32519 1-619); conditions: protein: recombinant; tags: N-terminal GST; dsDNA, one strand shown
# ELF1, sequence (P32519 whole entry): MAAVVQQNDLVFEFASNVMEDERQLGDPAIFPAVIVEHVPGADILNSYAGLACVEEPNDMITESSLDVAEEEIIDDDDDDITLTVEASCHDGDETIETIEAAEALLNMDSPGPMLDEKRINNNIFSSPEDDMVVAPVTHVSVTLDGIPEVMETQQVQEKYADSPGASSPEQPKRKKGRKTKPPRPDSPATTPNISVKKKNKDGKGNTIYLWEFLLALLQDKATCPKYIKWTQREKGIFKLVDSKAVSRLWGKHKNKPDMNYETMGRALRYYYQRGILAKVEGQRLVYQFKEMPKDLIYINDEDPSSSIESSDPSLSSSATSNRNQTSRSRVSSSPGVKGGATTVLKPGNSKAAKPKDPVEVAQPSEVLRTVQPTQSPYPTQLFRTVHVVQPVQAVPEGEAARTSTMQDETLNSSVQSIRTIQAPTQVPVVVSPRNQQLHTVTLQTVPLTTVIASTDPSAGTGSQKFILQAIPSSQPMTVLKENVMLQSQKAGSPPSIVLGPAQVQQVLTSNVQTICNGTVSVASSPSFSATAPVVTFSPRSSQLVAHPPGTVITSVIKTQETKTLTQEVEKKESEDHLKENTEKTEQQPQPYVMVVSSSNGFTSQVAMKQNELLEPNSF
# In short: as §1
# EHF = target: T5, EHF (Homo sapiens, UniProt Q9NZC4 1-300); conditions: protein: recombinant; tags: N-terminal GST; dsDNA, one strand shown
# T5 sequence: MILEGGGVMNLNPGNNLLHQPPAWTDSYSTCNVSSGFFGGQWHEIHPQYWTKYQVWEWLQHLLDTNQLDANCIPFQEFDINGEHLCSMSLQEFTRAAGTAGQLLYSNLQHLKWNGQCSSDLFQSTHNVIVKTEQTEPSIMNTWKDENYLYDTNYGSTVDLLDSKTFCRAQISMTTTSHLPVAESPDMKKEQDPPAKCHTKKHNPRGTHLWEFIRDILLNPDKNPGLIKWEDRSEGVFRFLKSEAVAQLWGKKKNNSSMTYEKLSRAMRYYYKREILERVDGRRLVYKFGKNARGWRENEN
# In short: as §1
# SPI1 = SPI1 (Homo sapiens, UniProt P17947 1-270); conditions: protein: recombinant; tags: N-terminal GST; dsDNA, one strand shown
# In short: as §1
# SPIB = SPIB (Homo sapiens, UniProt Q01892 1-262); conditions: protein: recombinant; tags: N-terminal GST; dsDNA, one strand shown
# SPIB, sequence (Q01892 whole entry): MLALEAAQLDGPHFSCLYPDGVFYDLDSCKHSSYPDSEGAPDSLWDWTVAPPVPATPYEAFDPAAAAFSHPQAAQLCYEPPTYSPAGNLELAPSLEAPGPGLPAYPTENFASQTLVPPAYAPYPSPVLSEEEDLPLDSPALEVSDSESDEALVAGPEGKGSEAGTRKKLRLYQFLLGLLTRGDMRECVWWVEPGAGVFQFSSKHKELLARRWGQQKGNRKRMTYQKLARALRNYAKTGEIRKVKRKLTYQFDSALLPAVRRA
# In short: as §1
# ELK3 = target: T6, ELK3 (Homo sapiens, UniProt P41970 1-407); conditions: protein: recombinant; tags: N-terminal GST; dsDNA, one strand shown
# T6 sequence: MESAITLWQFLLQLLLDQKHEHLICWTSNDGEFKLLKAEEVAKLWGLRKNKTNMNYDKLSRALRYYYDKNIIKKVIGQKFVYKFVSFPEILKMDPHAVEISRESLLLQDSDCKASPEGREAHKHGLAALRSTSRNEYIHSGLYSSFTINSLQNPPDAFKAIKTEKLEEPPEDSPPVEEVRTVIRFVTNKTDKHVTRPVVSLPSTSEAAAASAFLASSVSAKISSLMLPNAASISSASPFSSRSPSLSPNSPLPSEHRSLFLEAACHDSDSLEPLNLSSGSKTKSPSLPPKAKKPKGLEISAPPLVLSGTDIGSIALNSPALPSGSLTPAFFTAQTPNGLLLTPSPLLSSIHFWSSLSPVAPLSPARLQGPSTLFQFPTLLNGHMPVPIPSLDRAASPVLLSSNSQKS
# In short: as §1
# FEV = target: T7, FEV (Homo sapiens, UniProt Q99581 1-238); conditions: protein: recombinant; tags: N-terminal GST; dsDNA, one strand shown
# T7 sequence: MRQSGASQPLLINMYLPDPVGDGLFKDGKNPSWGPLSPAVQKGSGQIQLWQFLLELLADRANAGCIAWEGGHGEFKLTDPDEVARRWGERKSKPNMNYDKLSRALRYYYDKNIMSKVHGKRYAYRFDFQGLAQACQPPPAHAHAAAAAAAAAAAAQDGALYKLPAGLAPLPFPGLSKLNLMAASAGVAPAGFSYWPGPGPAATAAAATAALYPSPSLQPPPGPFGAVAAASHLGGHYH
# In short: as §1
# ETV5 = ETV5 (Homo sapiens, UniProt P41161 1-510); conditions: protein: recombinant; tags: N-terminal GST; dsDNA, one strand shown
# ETV5, sequence (P41161 whole entry): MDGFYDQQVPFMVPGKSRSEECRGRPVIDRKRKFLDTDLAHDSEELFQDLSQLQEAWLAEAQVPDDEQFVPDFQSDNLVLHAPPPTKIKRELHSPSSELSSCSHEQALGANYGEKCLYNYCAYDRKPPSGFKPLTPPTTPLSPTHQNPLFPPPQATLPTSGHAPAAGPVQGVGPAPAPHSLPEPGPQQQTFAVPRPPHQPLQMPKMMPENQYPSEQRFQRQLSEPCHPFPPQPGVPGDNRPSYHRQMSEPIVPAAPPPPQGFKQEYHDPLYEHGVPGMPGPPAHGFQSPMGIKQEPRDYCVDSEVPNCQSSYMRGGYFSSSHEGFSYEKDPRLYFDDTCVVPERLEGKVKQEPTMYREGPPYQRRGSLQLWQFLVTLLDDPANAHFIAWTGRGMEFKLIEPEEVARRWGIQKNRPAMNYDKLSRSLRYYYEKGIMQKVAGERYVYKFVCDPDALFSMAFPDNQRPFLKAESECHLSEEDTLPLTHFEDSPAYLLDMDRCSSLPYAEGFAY
# In short: as §1
# HSF1 = HSF1 (Homo sapiens, UniProt Q00613 1-529); conditions: protein: recombinant; tags: N-terminal GST; chain copies: 3; dsDNA, one strand shown
# HSF1, sequence (Q00613 whole entry): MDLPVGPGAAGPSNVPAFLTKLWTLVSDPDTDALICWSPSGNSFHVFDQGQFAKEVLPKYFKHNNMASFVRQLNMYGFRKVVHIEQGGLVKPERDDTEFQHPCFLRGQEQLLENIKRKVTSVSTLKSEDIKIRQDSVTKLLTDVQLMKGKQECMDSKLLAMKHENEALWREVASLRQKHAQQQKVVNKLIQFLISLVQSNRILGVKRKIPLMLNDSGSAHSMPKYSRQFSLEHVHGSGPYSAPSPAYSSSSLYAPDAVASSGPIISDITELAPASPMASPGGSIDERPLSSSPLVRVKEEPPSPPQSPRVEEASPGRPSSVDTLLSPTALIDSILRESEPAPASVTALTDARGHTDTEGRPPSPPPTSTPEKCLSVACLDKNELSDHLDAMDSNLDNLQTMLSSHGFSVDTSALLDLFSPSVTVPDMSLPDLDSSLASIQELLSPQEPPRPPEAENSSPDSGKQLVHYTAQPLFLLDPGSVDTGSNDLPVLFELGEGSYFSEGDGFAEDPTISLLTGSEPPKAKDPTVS
# In short: as §1
# SPIC = target: T8, SPIC (Homo sapiens, UniProt Q8N5J4 1-248); conditions: protein: recombinant; tags: N-terminal GST; dsDNA, one strand shown
# T8 sequence: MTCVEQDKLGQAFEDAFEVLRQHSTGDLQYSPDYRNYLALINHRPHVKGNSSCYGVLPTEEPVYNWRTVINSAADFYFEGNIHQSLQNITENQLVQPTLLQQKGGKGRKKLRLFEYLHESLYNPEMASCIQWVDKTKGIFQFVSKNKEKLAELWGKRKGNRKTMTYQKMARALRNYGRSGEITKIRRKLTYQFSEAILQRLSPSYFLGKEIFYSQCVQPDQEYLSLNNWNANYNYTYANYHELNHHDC
# In short: as §1
# ELF4 = ELF4 (Homo sapiens, UniProt Q99607 1-663); conditions: protein: recombinant; tags: N-terminal GST; dsDNA, one strand shown
# ELF4, sequence (Q99607 whole entry): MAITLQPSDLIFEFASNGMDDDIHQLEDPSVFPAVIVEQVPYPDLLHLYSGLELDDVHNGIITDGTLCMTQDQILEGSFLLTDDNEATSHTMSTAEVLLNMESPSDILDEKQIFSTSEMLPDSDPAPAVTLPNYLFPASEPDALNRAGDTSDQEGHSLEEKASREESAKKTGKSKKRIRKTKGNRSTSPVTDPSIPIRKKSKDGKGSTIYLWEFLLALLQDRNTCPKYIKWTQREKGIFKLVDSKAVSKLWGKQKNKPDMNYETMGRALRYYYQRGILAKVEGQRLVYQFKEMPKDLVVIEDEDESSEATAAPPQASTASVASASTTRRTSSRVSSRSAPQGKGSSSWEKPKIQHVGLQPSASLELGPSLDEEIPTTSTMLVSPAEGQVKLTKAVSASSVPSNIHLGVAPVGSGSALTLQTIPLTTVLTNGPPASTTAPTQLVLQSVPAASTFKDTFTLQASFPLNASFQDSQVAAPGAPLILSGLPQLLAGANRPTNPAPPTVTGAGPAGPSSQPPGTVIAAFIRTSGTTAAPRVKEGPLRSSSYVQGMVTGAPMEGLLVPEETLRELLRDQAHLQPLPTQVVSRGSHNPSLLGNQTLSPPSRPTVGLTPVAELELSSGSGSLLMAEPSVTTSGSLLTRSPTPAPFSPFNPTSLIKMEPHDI
# In short: as §1
# ELK4 = target: T9, ELK4 (Homo sapiens, UniProt P28324-2 1-405); conditions: protein: recombinant; tags: N-terminal GST; dsDNA, one strand shown
# T9 sequence: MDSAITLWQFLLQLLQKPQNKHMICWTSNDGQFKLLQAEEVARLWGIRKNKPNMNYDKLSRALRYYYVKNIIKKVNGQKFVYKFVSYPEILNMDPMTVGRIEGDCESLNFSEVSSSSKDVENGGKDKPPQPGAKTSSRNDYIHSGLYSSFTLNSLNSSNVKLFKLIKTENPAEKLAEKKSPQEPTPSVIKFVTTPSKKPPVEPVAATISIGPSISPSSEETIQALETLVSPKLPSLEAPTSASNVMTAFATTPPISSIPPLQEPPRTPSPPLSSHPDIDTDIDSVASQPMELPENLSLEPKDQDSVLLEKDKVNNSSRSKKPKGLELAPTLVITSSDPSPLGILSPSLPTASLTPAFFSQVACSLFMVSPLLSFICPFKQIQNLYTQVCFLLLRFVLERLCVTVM
# In short: as §1
# ETV2 = target: T10, ETV2 (Homo sapiens, UniProt O00321 1-342); conditions: protein: recombinant; tags: N-terminal GST; dsDNA, one strand shown
# T10 sequence: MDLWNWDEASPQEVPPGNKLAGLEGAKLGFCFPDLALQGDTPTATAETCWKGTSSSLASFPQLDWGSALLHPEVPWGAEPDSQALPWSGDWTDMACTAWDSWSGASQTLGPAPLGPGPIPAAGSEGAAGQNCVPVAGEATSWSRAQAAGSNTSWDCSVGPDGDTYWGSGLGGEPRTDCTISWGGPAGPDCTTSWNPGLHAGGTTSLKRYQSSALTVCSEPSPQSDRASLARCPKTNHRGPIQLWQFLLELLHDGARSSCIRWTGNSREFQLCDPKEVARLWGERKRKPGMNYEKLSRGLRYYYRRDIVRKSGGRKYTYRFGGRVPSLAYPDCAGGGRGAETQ
# In short: as §1
# ELF3 = target: T11, ELF3 (Homo sapiens, UniProt P78545 1-371); conditions: protein: recombinant; tags: N-terminal GST; dsDNA, one strand shown
# T11 sequence: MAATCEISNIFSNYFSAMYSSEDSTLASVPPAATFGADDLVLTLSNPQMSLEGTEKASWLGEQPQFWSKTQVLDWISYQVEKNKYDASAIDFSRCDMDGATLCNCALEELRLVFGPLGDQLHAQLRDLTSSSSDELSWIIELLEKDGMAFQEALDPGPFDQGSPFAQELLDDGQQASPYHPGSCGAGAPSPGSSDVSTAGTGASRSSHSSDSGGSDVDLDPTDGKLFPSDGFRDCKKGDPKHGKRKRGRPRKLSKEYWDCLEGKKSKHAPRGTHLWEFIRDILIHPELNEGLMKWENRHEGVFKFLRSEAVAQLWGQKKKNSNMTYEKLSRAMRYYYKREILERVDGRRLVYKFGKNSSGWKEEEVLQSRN
# In short: as §1
# ETV1 = ETV1 (Homo sapiens, UniProt P50549 1-477); conditions: protein: recombinant; tags: N-terminal GST; dsDNA, one strand shown
# ETV1, sequence (P50549 whole entry): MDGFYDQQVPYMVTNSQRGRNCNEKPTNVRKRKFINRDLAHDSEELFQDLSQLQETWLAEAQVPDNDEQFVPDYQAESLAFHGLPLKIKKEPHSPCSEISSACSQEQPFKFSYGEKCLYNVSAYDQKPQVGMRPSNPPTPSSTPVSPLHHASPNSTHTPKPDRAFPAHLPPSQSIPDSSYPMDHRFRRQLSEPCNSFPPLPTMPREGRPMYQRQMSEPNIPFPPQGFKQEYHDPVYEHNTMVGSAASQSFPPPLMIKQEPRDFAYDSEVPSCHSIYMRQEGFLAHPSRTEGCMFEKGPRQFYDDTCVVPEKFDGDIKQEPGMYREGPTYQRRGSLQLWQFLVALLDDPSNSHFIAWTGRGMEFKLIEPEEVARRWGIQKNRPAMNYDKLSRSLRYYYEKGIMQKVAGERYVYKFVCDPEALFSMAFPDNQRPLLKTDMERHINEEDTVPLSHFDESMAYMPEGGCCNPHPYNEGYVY
# In short: as §1
sequence,measurement,setting,value
CAGGAA,binding signal,FLI1,"1.63 fold enrichment (6-mer frequency, TF over GST control)"
same,binding signal,ELK1,"1.57 fold enrichment (6-mer frequency, TF over GST control)"
same,binding signal,GABPA,"1.5 fold enrichment (6-mer frequency, TF over GST control)"
same,binding signal,ERG,"1.83 fold enrichment (6-mer frequency, TF over GST control)"
same,binding signal,ELF1,"1.48 fold enrichment (6-mer frequency, TF over GST control)"
same,binding signal,EHF,"1.79 fold enrichment (6-mer frequency, TF over GST control)"
same,binding signal,SPI1,"1.96 fold enrichment (6-mer frequency, TF over GST control)"
same,binding signal,SPIB,"1.69 fold enrichment (6-mer frequency, TF over GST control)"
same,binding signal,ELK3,"1.57 fold enrichment (6-mer frequency, TF over GST control)"
same,binding signal,FEV,"1.51 fold enrichment (6-mer frequency, TF over GST control)"
same,binding signal,ETV5,"1.79 fold enrichment (6-mer frequency, TF over GST control)"
same,binding signal,HSF1,"1.04 fold enrichment (6-mer frequency, TF over GST control)"
same,binding signal,SPIC,"1.65 fold enrichment (6-mer frequency, TF over GST control)"
same,binding signal,ELF4,"1.52 fold enrichment (6-mer frequency, TF over GST control)"
same,binding signal,ELK4,"1.37 fold enrichment (6-mer frequency, TF over GST control)"
same,binding signal,ETV2,"1.6 fold enrichment (6-mer frequency, TF over GST control)"
same,binding signal,ELF3,"1.86 fold enrichment (6-mer frequency, TF over GST control)"
same,binding signal,ETV1,"1.74 fold enrichment (6-mer frequency, TF over GST control)"
